“And” between values parts separate entries of the source, which are not always exact repeats. Equal entries are not always repeated. The source holds several records for some structures; these can differ, active in one and inactive in another. The source made the active and inactive calls.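 How the source made its calls, unless noted: active means compound that reduces growth-factor-driven endothelial tube area in a mixed cell culture, no cutoff stated; inactive means the rest.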
How the values were obtained:
[1] = stimulators of nuclear beta-catenin in C2C12, primary screen, imaging, WNT3A-conditioned medium, mouse C2C12, NPC library (AID 1117326; in the data active means nuclear beta-catenin stimulation mostly above about 4.2%, no sharp cut-off; inactive means mostly below about 10%; further: reference of the scale not given here); conditions: stronger effect = higher value
[2] = stimulators of insulin release from INS-1E, primary screen, cell-based, 5 mM glucose, NPC library (AID 1117329;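 active means compound raises insulin release from rat beta cells at 5 mM glucose, no numeric limit stated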; further: reference of the scale not given here); conditions: rat INS-1E insulin secretion, at 10 µM, stronger effect = higher value
[3] = growth inhibition of GSK3B-pretreated HCT116 cells – cell-based, CellTiter-Glo, 0.2 to 20 µM (AID 1117336;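 active means compounds lowering colon cancer cell viability after pretreatment blocking the GSK3B kinase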); conditions: HCT116 viability after GSK3B inhibitor, at 20 µM, stronger effect = higher value
[4] = inhibition of endothelial tube formation, primary screen, imaging, VEGF stimulated, CD31 staining, tube area, NPC library (AID 1117340); conditions: VEGF-stimulated ADSC/ECFC co-culture, at 10 µM, stronger effect = higher value
[5] = glucagon-like peptide 1 release enhancers, primary assay, NCI-H716 cell line, NPC library (AID 1117341;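 active means compound raises GLP1 secretion from the human gut endocrine cells, with no numeric limit stated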; further: reference of the scale not given here); conditions: NCI-H716 cells, at 10 µM, stronger effect = higher value
[6] = HCT116 colon cancer cell growth inhibition, primary screen, CellTiter-Glo luminescence, NPC library (AID 1117342;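 active means compounds that lower survival of HCT116 colon cancer cells in the luminescence readout, no numeric limit stated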); conditions: at 20 µM (top of the series)
[7] = CellTiter-Glo luminescent readout of SW480 viability loss, NPC library primary (AID 1117343;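 active means compounds that lower viability of the colon cancer cells in the luminescence readout, with no numeric limit stated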); conditions: CellTiter-Glo luminescence; at 20 µM (top of the series)
[8] = decreased DLD-1 cellular survival, CellTiter-Glo luminescent readout, NPC compound collection, primary HTS (AID 1117346;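 active means compounds that lower survival of DLD-1 colon cancer cells in the luminescence readout, no cutoff given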); conditions: DLD-1 viability, CellTiter-Glo luminescence; at 20 µM (top of the series)

CCOC(=O)c1cccnc1
0.3%: nuclear beta-catenin stimulation ([1]; stimulation, at 2 µM)
active: viability decrease (inhibition) [7] 58.1%
inactive: nuclear beta-catenin stimulation ([1]; at 10 µM) 0.1% | insulin secretion stimulation [2] -2.3% | viability decrease [3] -2.55% | tube area decrease [4] -7.8% | GLP1 secretion stimulation [5] 1.1% | inhibition of viability [6] -17.8% | viability decrease (inhibition) [8] -9.05%

O=C(CCN1CCN2CCCC2C1)N1c2ccccc2Sc2ccc(Cl)cc21 (centres undefined)
0.2%: nuclear beta-catenin stimulation ([1]; stimulation, at 2 µM)
active: insulin secretion stimulation [2] 63.8% | inhibition of viability [6] 61.4% | viability decrease (inhibition) [7] 99.3%
inactive: nuclear beta-catenin stimulation ([1]; at 10 µM) 1.1% | viability decrease [3] 49.9% | tube area decrease [4] 8% | GLP1 secretion stimulation [5] 8.5% | viability decrease (inhibition) [8] 49.5%

O=[N+]([O-])c1ccc(Oc2ccc(N=C=S)cc2)cc1
inactive: nuclear beta-catenin stimulation ([1]; at 10 µM) 36.7% | insulin secretion stimulation [2] -0.5% | GLP1 secretion stimulation [5] -5%
active: viability decrease [3] 97.7% | tube area decrease [4] 108% | inhibition of viability [6] 98.9% | viability decrease (inhibition) [7] 95.7% | viability decrease (inhibition) [8] 100%
1.6%: nuclear beta-catenin stimulation ([1]; stimulation, at 2 µM)

CC(C)(C)NCC(O)COc1ccc(NC(=O)NC2CCCCC2)cc1 (centres undefined)
-0.1%: nuclear beta-catenin stimulation ([1]; stimulation, at 2 µM)
inactive: nuclear beta-catenin stimulation ([1]; at 10 µM) 1.2% | insulin secretion stimulation [2] 1.65% | viability decrease [3] -5.2% | tube area decrease [4] 9.5% | GLP1 secretion stimulation [5] 2% | inhibition of viability [6] -0.2% | viability decrease (inhibition) [7] -5.6% | viability decrease (inhibition) [8] -1.8%

CC(=O)N1C[C@H](O)C[C@H]1C(=O)O
-0.3%: nuclear beta-catenin stimulation ([1]; stimulation, at 2 µM)
inactive: nuclear beta-catenin stimulation ([1]; at 10 µM) 0.5% | insulin secretion stimulation [2] -0.3% | viability decrease [3] -2.7% | tube area decrease [4] -1.7% | GLP1 secretion stimulation [5] -0.9% | inhibition of viability [6] 7.13% | viability decrease (inhibition) [7] 8.1% | viability decrease (inhibition) [8] 4%

CCOC(=O)C(=O)CCCCCCl
-1.9%: nuclear beta-catenin stimulation ([1]; stimulation, at 2 µM)
inactive: nuclear beta-catenin stimulation ([1]; at 10 µM) 0.6% | insulin secretion stimulation [2] 1.45% | viability decrease [3] 12.3% | tube area decrease [4] -8.5% | GLP1 secretion stimulation [5] -1% | inhibition of viability [6] 12.6% | viability decrease (inhibition) [7] 11.4% | viability decrease (inhibition) [8] 0.1%

O=[N+]([O-])c1nccn1CO[C@@H](CO)[C@H](O)CO
-0.8%: nuclear beta-catenin stimulation ([1]; stimulation, at 2 µM)
inactive: nuclear beta-catenin stimulation ([1]; at 10 µM) -0.2% | insulin secretion stimulation [2] 1.45% | viability decrease [3] 40% | tube area decrease [4] -13.2% | GLP1 secretion stimulation [5] -3.1% | inhibition of viability [6] 7.6% | viability decrease (inhibition) [7] 2.3% | viability decrease (inhibition) [8] -5.8%

C[C@@]12CCC[C@H]1[C@@H]1CC[C@H]3C[C@@H](O)CC[C@]3(C)[C@H]1CC2
-0.1%: nuclear beta-catenin stimulation ([1]; stimulation, at 2 µM)
active: viability decrease [3] 65.4% | viability decrease (inhibition) [7] 121% | viability decrease (inhibition) [8] 103%
inactive: nuclear beta-catenin stimulation ([1]; at 10 µM) 3% | insulin secretion stimulation [2] -1% | tube area decrease [4] -28.4% | GLP1 secretion stimulation [5] 4% | inhibition of viability [6] -11.6%

COc1ccc2cc(C=O)ccc2c1
inactive: nuclear beta-catenin stimulation ([1]; at 10 µM) 0.1% | insulin secretion stimulation [2] 0.95% | viability decrease [3] 17.4% | tube area decrease [4] -8.2% | GLP1 secretion stimulation [5] -3.7% | inhibition of viability [6] 16.4% | viability decrease (inhibition) [7] 7% | viability decrease (inhibition) [8] 5.8%
0.2%: nuclear beta-catenin stimulation ([1]; stimulation, at 2 µM)

O=C(NN1CCCC1)NS(=O)(=O)c1ccc(Cl)cc1
-0.1%: nuclear beta-catenin stimulation ([1]; stimulation, at 2 µM)
active: insulin secretion stimulation [2] 33.9%
inactive: nuclear beta-catenin stimulation ([1]; at 10 µM) -0.5% | viability decrease [3] -3.1% | tube area decrease [4] 7% | GLP1 secretion stimulation [5] -1.1% | inhibition of viability [6] 14.2% | viability decrease (inhibition) [7] 0% | viability decrease (inhibition) [8] -2.8%

NC(=O)NNc1ccccc1
inactive: nuclear beta-catenin stimulation ([1]; at 10 µM) 3.2% | insulin secretion stimulation [2] -1.9% | viability decrease [3] -9.75% | tube area decrease [4] 16% | GLP1 secretion stimulation [5] 1.4% | inhibition of viability [6] -3% | viability decrease (inhibition) [7] 30.5% | viability decrease (inhibition) [8] 7.45%
0.7%: nuclear beta-catenin stimulation ([1]; stimulation, at 2 µM)

NS(=O)(=O)c1cc2c(cc1Cl)CN(C1CCCCC1)C2=O
inactive: nuclear beta-catenin stimulation ([1]; at 10 µM) -0.9% | insulin secretion stimulation [2] -0.2% | viability decrease [3] -0.4% | tube area decrease [4] -3.4% | GLP1 secretion stimulation [5] 1.4% | inhibition of viability [6] -2.17% | viability decrease (inhibition) [7] -0.2% | viability decrease (inhibition) [8] -3.8%
-0.3%: nuclear beta-catenin stimulation ([1]; stimulation, at 2 µM)

COC(=O)[C@H]1[C@H]2C[C@@H]3c4[nH]c5cc(OC)ccc5c4CCN3C[C@H]2C[C@@H](OC(=O)/C=C/c2ccc(O)c(OC)c2)[C@@H]1OC
3.6%: nuclear beta-catenin stimulation ([1]; stimulation, at 2 µM)
inactive: insulin secretion stimulation [2] 0.4% | tube area decrease [4] 21% | GLP1 secretion stimulation [5] 0.1%
active: nuclear beta-catenin stimulation ([1]; at 10 µM) 74.6% | viability decrease [3] 91.8% | inhibition of viability [6] 85% | viability decrease (inhibition) [7] 142% | viability decrease (inhibition) [8] 102%

O=C(c1ccccc1)c1ccccc1
1.3%: nuclear beta-catenin stimulation ([1]; stimulation, at 2 µM)
inactive: nuclear beta-catenin stimulation ([1]; at 10 µM) 0.7% | insulin secretion stimulation [2] -0.6% | viability decrease [3] 8.9% | tube area decrease [4] -20.2% | GLP1 secretion stimulation [5] 2.4% | inhibition of viability [6] 22.5% | viability decrease (inhibition) [7] 21% | viability decrease (inhibition) [8] 9.1%

CCCCCC1Nc2cc(C(F)(F)F)c(S(N)(=O)=O)cc2S(=O)(=O)N1 (centres undefined)
inactive: nuclear beta-catenin stimulation ([1]; at 10 µM) 0.5% | insulin secretion stimulation [2] 2% | viability decrease [3] 13.4% | tube area decrease [4] 9.2% | GLP1 secretion stimulation [5] -0.1% | inhibition of viability [6] 43% | viability decrease (inhibition) [7] 0.7% | viability decrease (inhibition) [8] 31.7%
-0.2%: nuclear beta-catenin stimulation ([1]; stimulation, at 2 µM)

OC[C@@H](O)[C@H](O)[C@H](O)[C@@H](O)CO
-0.3% and 1%: nuclear beta-catenin stimulation ([1]; stimulation, at 2 µM)
inactive: nuclear beta-catenin stimulation ([1]; at 10 µM) 0.7% and 2.5% | insulin secretion stimulation [2] 0.1% and 1.8% | viability decrease [3] -25.2% and 11.4% | GLP1 secretion stimulation [5] 0.3% and -1.2% | inhibition of viability [6] -3.33% and -2.5% | viability decrease (inhibition) [7] 4.1% and 1.5% | viability decrease (inhibition) [8] -1.5% and -4.9%
3.7% (inactive) and 50.5% (active): tube area decrease [4]

— PubChem BioAssay
